Results: ChEMBL document CHEMBL4888484, “Replenishing the malaria drug discovery pipeline: Screening and hit evaluation of the MMV Hit Generation Library 1 (HGL1) against asexual blood stage Plasmodium falciparum ,using a nano luciferase reporter read-out” (2022)
Out of some 4,800 compounds screened, about 410 (8.5%) showed an effect of 50% or more. This is one part of a sample in which strong results are shown more often than they occur.

test system: Plasmodium falciparum; assay: Confirmatory screen in NF54 pLDH assay, in single point, at 2uM, 72h; type: functional, Erythrocyte; details: timepoint 72 hour

Point of comparison: COc1ccc(C)cc1NC(=O)N1CC(c2nc(C(C)C)nn2C)C1, “% Inhibition” value 1%. Against it:
- NC(=O)COCC(=O)Nc1ccccc1 — lower, -9%
- CCc1[nH]nc(NC(=O)c2c(C)ccnc2O)c1C — lower, -11%
- CO[C@@H](CNC(=O)c1nc2n(n1)-c1ccccc1S(=O)(=O)N2)c1ccccc1 — lower, 0%
- O=c1[nH]nc2c(N3CC[C@H](NCc4ccc(F)cc4)C3)nccn12 — higher, 11%
- c1cn2cnnc2c(N(CC2CC2)CC2CC2)n1 — lower, -5%
- CC[C@H]1Cn2c(C(=O)NCc3ccc4c(c3)OCO4)cc3c(Cl)ccc(c32)O1 — lower, -10%
- O=C(Cn1cnc2ccc(Cl)cc2c1=O)NCc1ccc2c(c1)OCO2 — lower, -5%
- Cc1ccc(Cn2c(=O)c(C(=O)NCc3ccc4c(c3)OCO4)nn(-c3ccc(C(C)C)cc3)c2=O)cc1 — higher, 52%
- Cc1ccc(NC(=O)Nc2c(C3=CCCCC3)c(C)nn2C)cc1C — lower, -13%
- CC(C)(C)OC(=O)N1CC(NC(=O)C2CC2c2ccccc2C(F)(F)F)C1 (stereo not given) — lower, -16%
- CCc1c([C@H](C)S(=O)(=O)c2ccccc2)[nH]c(=O)n1Cc1cccs1 — lower, -7%
- Cc1cc(N2CCN(c3ccccn3)CC2)n2cc(-c3ccccc3)nc2n1 — higher, 14%
- O=S(=O)(C1CC1)N1CC[C@H](CO)C1 — lower, 0%
- Cc1ccc(S(=O)(=O)Cc2nc(-c3ccc(C(=O)Nc4ccc(C)cc4Cl)cc3)oc2C)cc1 — higher, 14%
- COc1cccc(-c2noc3nc(C)cc(C(=O)NCCCn4ccc(C)n4)c23)c1 — higher, 11%
- Cc1ccc(NC(=O)C2C3NC(=O)N(c4ccccc4)C2(C)Oc2ccc(C)cc23)c(C)c1 (stereo not given) — lower, -9%
- CC(C)c1ccc(N2C(=O)[C@H](CC(=O)N3CCN(C)CC3)N=C2O)cc1 — higher, 9%
- CC(=O)NCCNC(=O)Nc1ccccc1N(C)C1CCCC1 — lower, -5%
- CCOc1cc(CNC2CCN(C(C)=O)CC2)ccc1OCc1c(F)cccc1Cl — higher, 13%
- CCCc1cc(-c2nc(-c3ccc(-n4nc(C)cc4N)cc3)no2)n(C)n1 — higher, 88%
- Cc1cc(N)n(-c2nc(-c3ccccc3)cc(=O)[nH]2)n1 — lower, -1%
- Cc1n[nH]c(C)c1NC(=O)CN1CC(C)OC(C)C1 (stereo not given) — lower, -7%
- COc1ccsc1S(=O)(=O)N(CCN(C)C)C1CCCC1 — lower, -9%
- O=C(Cn1cnc2nc(N3CCCCC3)sc2c1=O)Nc1cc(Cl)cc(Cl)c1 — the same, 1%
- Cc1cc(C)c(C(=O)O)cc1NC(=O)c1oc(C2CC2)nc1C — lower, -8%
- CCN1CCN(c2nc(O)c3c(n2)NC(=O)C[C@H]3c2cccc(F)c2)CC1 — lower, -7%
- O=C(Nc1ccc(N2CCOCC2)c(F)c1)OCc1ccccc1 — higher, 2%
- COC(=O)C1(NC(=O)c2scnc2C)CCCCC1 — lower, -5%
- CC1CCC2C(CCC(C)N2C(=O)c2cc3nc4c(c(C(F)(F)F)n3n2)CCc2ccccc2-4)C1 (stereo not given) — the same, 1%
- COc1ccccc1N1CCN(CC(=O)Nc2c3c(nc4ccccc24)N(c2cccc(C)c2)CC3)CC1 — lower, -24%
- Cc1ccccc1CNC(=O)[C@H]1CCCN(c2nc3ccccc3[nH]c2=O)C1 — higher, 13%
- Cc1ccccc1CNC(=O)[C@H]1CCCN(c2nc3cccnc3n(Cc3ccccc3)c2=O)C1 — lower, -6%
- CC(C)(C)C(=O)/C(=N\OC(=O)Nc1ccc(Cl)cc1)n1cncn1 — lower, 0%
- CCCCn1nnc(N(C(=O)c2cccc3c(Br)cccc23)C(=O)c2cccc3c(Br)cccc23)n1 — lower, 0%
- Cc1ccccc1[C@H]1CCN(c2ccc(NC(=O)c3ccc(Cl)cc3)c(C(=O)O)c2)C1 — lower, -17%
- Cc1ccc(C(=O)Nc2ccc(N3CCN(CCC#N)CC3)cc2C(=O)O)cc1 — lower, -6%
- Cc1ccc(C(=O)Nc2cc3c4c(c2)C2CCCC2CN4CC2CCCC32)cc1 (stereo not given) — higher, 54%
- Cc1ccccc1[C@H]1CC(=O)Nc2c1c(C)nn2-c1nncc(-c2ccc(Cl)cc2)n1 — higher, 15%
- Cc1c(-c2ccc(F)cc2)[nH]c2ccc(CNc3nccc(N(C)C)n3)cc12 — higher, 50%
- CCNc1ccnc(NCc2nc(-c3cccc(F)c3)c(-c3ccccn3)[nH]2)n1 — higher, 22%
- Cc1nn(C)cc1-c1n[nH]cc1Br — higher, 7%
- COc1ccccc1N(Cc1ccccc1)C1=NC(=[N+](Cc2ccccc2)c2ccccc2OC)c2ccccc21 — higher, 67%
- CC1COCCC1NCc1ncn(Cc2cccc(F)c2)n1 (stereo not given) — lower, -4%
- Cc1cnn(CCCNC(=O)c2ccc3[nH]c4c(c3c2)CCCC4)c1 — higher, 5%
- CCN1CCN(C2CCN(c3ncc(F)c(OC)n3)CC2)CC1 — higher, 50%
- COc1nc(N2[C@@H]3CC[C@H]2C[C@@H](OC)C3)ncc1F — higher, 52%
- CCN1CCC2CCC(C1)N2C(=O)Nc1ccc(OC2CCC2)c(F)c1 (stereo not given) — lower, -18%
- O=S(=O)(c1ccc(Cl)cc1)n1ccc(C2CC2)n1 — higher, 4%
- COc1cccc(CNCCCN2CCOCC2)c1OCc1ccc(F)cc1Cl — the same, 1%
- CC(C)(C)NC(=O)CNc1nnc(C2CC2)s1 — higher, 12%
- CCCCCC1CCC(c2ccc(-c3ccc(CC)cn3)cc2F)CC1 (stereo not given) — higher, 7%
- Cc1c[nH]c(=O)n1-c1ccc(C(=O)NCCc2cc(F)cc(F)c2)cc1 — higher, 10%
- O=C(CC1COCCN1C(=O)C1CCc2ccccc21)c1ccco1 (stereo not given) — lower, -17%
- CCOc1c(CNCCN(C)C)cc(Br)cc1OC — higher, 3%
- COc1ccc2c(/C=C/c3cc[n+](C)cc3)cn(Cc3ccccc3)c2c1 — higher, 62%
- COc1ccc2ncc(=O)n(CCOc3ccccc3)c2c1 — higher, 9%
- COc1ccc2nc(N3CN(Cc4ccccc4)CN(c4nc5ccc(OC)cc5s4)C3)sc2c1 — the same, 1%
- N#Cc1ccc2c(c1)N(Cc1ccccc1F)C(=O)[C@@H]1CCCN21 — higher, 7%
- O=C(N[C@@H](N1CCOCC1)C(Cl)(Cl)Cl)c1ccccc1Cl — higher, 8%
- O=C(CN1CCCC1)N1CCCN(S(=O)(=O)c2ccccc2)[C@H]1c1ccccc1 — lower, -2%
- Cc1ccc(CNc2ccc(S(C)(=O)=O)cc2)c(=O)n1C — lower, -9%
- CCc1nnc(NC(=O)NCc2c[nH]nn2)s1 — lower, -6%
- c1ccc2oc(-c3ccnc4nncn34)cc2c1 — higher, 3%
- Cc1ccc2nc(-c3cc4ccccc4o3)cn2c1 — higher, 52%
